In PubChem BioAssay:
Unmarked numbers belong to inactive results. Calls of active or inactive are those of the source.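 How the source made its calls: active means inhibition at or above 50% relative to wild type and mutant plate controls; inactive means inhibition below 50%.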

assay: inhibitors of Chlamydomonas gravitaxis, primary screen, whole organism, Chlamydomonas reinhardtii, WT vs cilia-less mutant, absorbance, 96-well (AID 463189); settings: OD600 absorbance, 2 days, at 10 µM, hits give high values;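 further: 0% = wild type cc124 cells in DMSO and 100% = ciliumless bld1 mutant cells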

| SMILES | inhibition |
| --- | --- |
| O=C1C(SCCO)=C(SCCO)C(=O)c2ccccc21 | 152% (active) |
| CCSC(=N)N | 4.79% |
| C1CCC(N=C(NC23CC4CC(CC(C4)C2)C3)N2CCOCC2)CC1 | 2.95% |
| N[C@@H](Cc1c[nH]c2ccc(O)cc12)C(=O)O | 4.83% |
| CNCCC(Oc1ccccc1C)c1ccccc1 (stereo not given) | 10.9% |
| CN(C)CC[C@@H](c1ccc(Cl)cc1)c1ccccn1 | 32.3% |
| NCCCNCCSP(=O)(O)O | 1.58% |
| CCN(CC)CCCC(C)Nc1c2ccc(Cl)cc2nc2ccc(OC)cc12 (stereo not given) | 16.9% |
| CC(C)NC[C@@H](O)COc1ccc(CC(N)=O)cc1 | -8.19% |
| CN(C)c1cc2c(Nc3ccc4c(cnn4Cc4ccccc4)c3)ncnc2cn1 | 2.93% |
| CC1COc2c(N3CCN(C)CC3)c(F)cc3c(=O)c(C(=O)O)cn1c23 (stereo not given) | 6.49% |
| C#CCn1c(=O)c2c(ncn2C)n(C)c1=O | 3.25% |
| CC1=C(/C=C/C(C)=C/C=C/C(C)=C/C(=O)Nc2ccc(O)cc2)C(C)(C)CCC1 | 1.68% |
| Cc1ccc(C(=O)Nc2ccc(S(=O)(=O)O)c3cc(S(=O)(=O)O)cc(S(=O)(=O)O)c23)cc1NC(=O)c1cccc(NC(=O)Nc2cccc(C(=O)Nc3cc(C(=O)Nc4ccc(S(=O)(=O)O)c5cc(S(=O)(=O)O)cc(S(=O)(=O)O)c45)ccc3C)c2)c1 | -3.04% |
| NC1(C(=O)O)CCCCC1 | -2.27% |
| CCCCC[C@H](CC(=O)NO)C(=O)N[C@H](C(=O)N1CCC[C@H]1CO)C(C)C | -2.25% |
| Nc1ccn([C@@H]2O[C@H](CO)[C@@H](O)[C@@H]2O)c(=O)n1 | 0.194% |
| Cc1c(C)c2c(c(C)c1O)CCC(C)(CN1CCN(c3cc(N4CCCC4)nc(N4CCCC4)n3)CC1)O2 (stereo not given) | 6.96% |
| CC1(C)NC(=O)N(c2ccc([N+](=O)[O-])c(C(F)(F)F)c2)C1=O | 0.277% |
| CC(COc1ccc(/C=C/c2ccccc2)cc1)[N+](C)(C)C (stereo not given) | 52% (active) |

| SMILES | inhibition |
| --- | --- |
| CCCCCCCCCCCCCCCCCCNC(=O)OCC(COP(=O)([O-])OCC[n+]1ccsc1)OC (stereo not given) | 7% |
| Nc1ccc(N2C(=O)c3ccccc3C2=O)c(Cl)c1 | -0.463% |
| CCN(Cc1ccncc1)C(=O)C(CO)c1ccccc1 (stereo not given) | 7.61% |
| Nc1ccc2c3c(cccc13)C(=O)NC2=O | 32.5% |
| NC/C=C\C(=O)O | 3.63% |
| Nc1nc(SCc2ccc([N+](=O)[O-])cc2)c2ncn([C@@H]3O[C@H](CO)[C@H](O)C3O)c2n1 (stereo not given in full) | -2.89% |
| CC(O)C(O)[C@H]1CNc2nc(N)[nH]c(=O)c2N1 (stereo not given in full) | 6.73% |
| O=c1c(-c2ccc(O)cc2)coc2cc(O)cc(O)c12 | -5.08% |
| C=C(C)C1CC=C(C(=O)O)CC1 (stereo not given) | 1.75% |
| NC[C@H](O)c1ccc(O)c(O)c1 | 6.74% |
| CN(C)S(=O)(=O)c1ccc2c(c1)/C(=C/c1cc3c([nH]1)CCCC3)C(=O)N2 | 4.39% |
| C[C@@](Cc1ccc(O)c(O)c1)(NN)C(=O)O | -8.89% |
| Cc1cccc(C(=O)NCN2CCN(c3ccccc3C#N)CC2)c1 | 0.075% |
| COc1cc(C(O)C(=O)O)ccc1O (stereo not given) | 2.56% |
| Nc1ncnc2c1ncn2[C@@H]1O[C@H](COP(=O)(O)OP(=O)(O)OP(=O)(O)OP(=O)(O)OC[C@@H]2O[C@H](n3cnc4c(N)ncnc43)C(O)[C@@H]2O)[C@H](O)C1O (stereo not given in full) | 15% |
| NCCCCCCCCCCN | 2.72% |
| O=C1N=C(O)CN1/N=C/c1ccc(-c2ccc([N+](=O)[O-])cc2)o1 | 4.87% |
| COc1ccc(NC(=O)c2ccc(-c3ccc(-c4noc(C)n4)cc3C)cc2)cc1N1CCN(C)CC1 | 47.6% |
| CCOC(=O)C12CC1/C(=N/O)c1ccccc1O2 (stereo not given) | 6.31% |
| O=C(O)CNC(=O)C(CS)Cc1ccccc1 (stereo not given) | -0.967% |
